Most compounds without a hit are left out; they make up all but 2.6% or so of the library.
Cruzain inh noDet: inhibitors of Trypanosoma cruzi cruzain without detergent; purified cruzain, Z-FR-AMC fluorescence, no detergent; 200,000 compounds, 2.3% hits; Potency, µM, for the others: max response, negative = inhibition, actives largely listed as inhibitors; AID 1476; P25779;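 further: plate controls were enzyme without inhibitor for no effect and buffer without enzyme for full effect; nearly all actives have a fitted effect of over 40% in size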
Target sequence (P25779 123-467 limits assumed): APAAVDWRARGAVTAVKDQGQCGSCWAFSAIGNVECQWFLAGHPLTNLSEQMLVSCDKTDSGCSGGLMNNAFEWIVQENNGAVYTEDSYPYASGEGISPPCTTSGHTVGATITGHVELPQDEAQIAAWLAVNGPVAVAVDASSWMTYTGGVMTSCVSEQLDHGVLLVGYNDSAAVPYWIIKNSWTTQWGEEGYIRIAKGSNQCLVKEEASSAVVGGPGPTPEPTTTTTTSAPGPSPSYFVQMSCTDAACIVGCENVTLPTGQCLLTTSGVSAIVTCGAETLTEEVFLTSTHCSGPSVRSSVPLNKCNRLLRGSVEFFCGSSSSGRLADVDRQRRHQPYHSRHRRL
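Purified cruzain at 1.5 nM, pre-incubated 15 min with compound at room temperature in 100 mM sodium acetate pH 5.5, 5 mM DTT, 0.00005% Triton X-100. Reaction started with 2 uM Z-FR-AMC; AMC fluorescence increase over 60 s gives rate.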
Cruzain Triton: blocks cruzain activity in presence of Triton detergent; P25779; purified cruzain, Z-FR-AMC fluorescence, 0.01% Triton; Potency, µM, for the others: max response, negative = inhibition, usual class: inhibitors; 200,000 compounds, 0.43% hits;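 further: plate controls were neutral wells for no effect and buffer without enzyme for full effect; nearly all actives have a fitted effect of over 40% in size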
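Cysteine protease activity tested under reducing, mildly acidic conditions (100 mM sodium acetate pH 5.5, 5 mM DTT) plus 0.01% Triton X-100. Cruzain 1.5 nM; substrate Z-FR-AMC 2 uM; 15 min compound preincubation at room temperature.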
* marks the source's active call; other numbers are inactive results; ? = inconclusive. The call rests on the fitted dose curve; in most records, active means well fitted curve in the direction sought with a large enough effect; inconclusive means small, poorly fitted or top-dose-only effect, or another doubt; inactive means no such curve, though single readings can be large; an effect the other way counts as inactive or inconclusive. Potency means the concentration at half of the fitted maximal effect.

SMILES	Cruzain inh noDet	Cruzain Triton
CN(C)CC[C@@H](C(=O)C(C)(C)C)c1ccccn1	-1%	-4%
COCCCn1c(=N)c(C(=O)NCC2CCCO2)cc2c(=O)n3cccc(C)c3nc21 (stereo unspecified)	?	25µM*
CCOc1ccc(Nc2oc(-c3ccc(Cl)cc3)nc2C#N)cc1	?	2%
Nc1cc(C(=O)OCC(=O)NC(c2ccccc2)c2ccccc2)ccc1Cl	25µM*	-1%
C[C@@](N)(/C=C\c1ccccc1)C(=O)O	6%	2%
COc1cc(C2=N/C(=C\c3ccccc3)C(=O)O2)cc(OC)c1OC	-8%	3%
Cc1ccc(S(=O)(=O)c2cn(CC(=O)Nc3cccc(Cl)c3)c3ccccc3c2=O)cc1	32µM*	-2%
COc1cc(C(=O)Nc2cccc(OCc3cc(=O)n4cc(C)sc4n3)c2)cc(OC)c1OC	?	0%
COc1cc(Nc2nc(SCc3ccc(Cl)cc3)nc3ccccc23)cc(OC)c1	?	4%
CCCN1CCN(CCCNC(=O)c2cc3c(s2)-c2c(C)cccc2OC3)CC1	?	18µM*
N#Cc1cccc(-n2c(-c3ccccc3)nnc2-c2ccccc2)c1C#N	?	-8%
CCOc1ccccc1-c1noc(CSc2nnc(-c3ccccc3)n2-c2ccc(F)cc2)n1	7%	-2%
O=C(COc1ccc2ccccc2c1)Nc1nc2ccccc2[nH]1	25µM*	1%
O=S(=O)(Nc1ccc(N2CCOCC2)cc1)c1ccc2ccccc2c1	-2%	-7%
Cn1c(=O)c2cc(S(=O)(=O)NC(Cc3ccccc3)C(=O)NCc3ccco3)ccc2n(C)c1=O (stereo unspecified)	16µM*	20µM*
N#Cc1c(NCCCO)nc(-c2ccco2)c2c1CCCC2	-7%	16µM*
Cc1nn(-c2nc(-c3ccc(F)cc3)cc(C(F)(F)F)n2)c(C)c1Br	6%	-19%
CCc1nc(NCC(C)C)c(C#N)c2c1COC(C)(C)C2	-14%	11%
O=C(Nc1nc2ccc(F)cc2s1)C1CCN(S(=O)(=O)c2cc([N+](=O)[O-])ccc2Cl)CC1	10µM*	-8%
CCCN(CCC)CCCNC(=O)C1CCN(c2nc3ccc(CC)cc3s2)CC1	-1%	-4%
CCOc1ccccc1NC(=O)CN1C(=O)COc2ccc(S(=O)(=O)N3CCCCCC3)cc21	-7%	0%
O=c1[nH]c(/C=C/c2ccccc2[N+](=O)[O-])nc2ccccc12	0%	-4%
COc1ccccc1/C=C/C1=NC(=C\C=C/c2ccccc2)/C(=O)O1	25µM*	-15%
CCc1ccccc1NC(=O)N1CCN(c2cc(-c3noc(C)n3)ccc2C)CC1	0%	1%
CSc1nncc(/C(C)=N\Nc2ccccc2)n1	6%	6%
SMILES	Cruzain inh noDet	Cruzain Triton
CC(CNC(=O)c1ccc2c(c1)nc1n2CCCCC1)c1ccccc1 (stereo unspecified)	-13%	-1%
COc1ccc(C2=C(C)C(=O)N(Cc3ccc(C(=O)NC(C)c4ccccc4)cc3)S2(=O)=O)cc1 (stereo unspecified)	16µM*	-10%
CCc1cccc(NC(=O)Cn2c(C(=O)OC)cc3sc(Cl)cc32)c1	11%	0%
CC(C)C(=O)NCCc1nc2ccccc2n1CCCOc1ccc(Cl)cc1	22%	-2%
Cc1ccc(NC(=O)/C(=C\c2ccc([N+](=O)[O-])cc2)NC(=O)c2ccccc2)cc1	5%	-1%
O=C(c1ccccc1)c1nn(-c2ccccc2)c(=O)cc1C(F)(F)F	-3%	1%
COc1ccc(C)cc1NS(=O)(=O)c1ccc2[nH]c(=O)c(=O)[nH]c2c1	-15%	-4%
COc1ccc(-c2noc(-c3ccc(N4CCCCC4C)c([N+](=O)[O-])c3)n2)cc1OC (stereo unspecified)	17%	2%
CCOC(=O)c1ccccc1NC(=O)Cn1cc(C(=O)c2cccc(OC)c2)c(=O)c2ccc(C)nc21	-5%	-2%
CSc1nncc(/C(C)=N\Nc2cccc(C)c2)n1	13µM*	2%
COc1ccc2c(C)c(CCC(=O)NCc3ccc(C)cc3)c(=O)oc2c1	0%	-7%
CCc1ccc(C2CC(=O)c3c([nH]c(C(=O)OCCOc4ccccc4)c3C)C2)cc1 (stereo unspecified)	3%	-2%
O=C(O)[C@@H]1[C@@H](C(=O)O)[C@@]23CCCC2=C2CC[C@@]3(C(=O)O)[C@@]3(C(=O)O)C[C@@]213	0%	5%
CCCCN(C)S(=O)(=O)c1cc(-c2cc(C)no2)ccc1C	19%	-5%
COC(=O)c1cc2sc(Cl)cc2n1CC(=O)Nc1cccc(SC)c1	25µM*	-16%
COc1ccc(CCNC(=O)CSc2nc3nc(C)c(Cc4ccc(C)cc4)c(C)n3n2)cc1OC	?	0%
Cc1[nH]c2ccccc2c1/C=C/c1nc2ccccc2c(=O)n1-c1ccc([N+](=O)[O-])cc1	25µM*	1%
Cc1ccc(-c2csc3nc(SCC(N)=O)n(Cc4ccccc4)c(=O)c23)cc1	7%	-2%
COc1ccccc1[C@@H]1C(c2ccccc2)=NN(c2ccccc2)[C@H]1C(=O)N1CCOC1=O	?	-5%
CC(=O)OCCC(C)CCC=C(C)C (stereo unspecified)	-8%	0%
Cc1cn2c(=O)cc(COC(=O)COc3ccccc3C)nc2s1	0%	0%
O=C(O)c1c(-c2ccccc2)oc2ccc(OCc3ccc(Cl)c(Cl)c3)cc12	11%	-1%
Cc1cc(C)n2nc(-c3cccnc3)nc2n1	5%	3%
Cc1ccc(CNC(=O)CSc2c(C(C)C)cnc3c2c(=O)n(C)c(=O)n3C)cc1	-5%	1%
CC(Oc1ccccc1F)C(=O)Nc1ccc(-c2nc3ccccc3s2)cc1 (stereo unspecified)	-4%	4%
SMILES	Cruzain inh noDet	Cruzain Triton
CC(C)Nc1ccc(Nc2ccccc2)cc1	32µM*	-3%
CC1CCC/C(=C(\C#N)c2nc(-c3cc4ccccc4oc3=O)cs2)C1 (stereo unspecified)	-15%	-7%
COc1ccc2nc(NC(=O)CSc3nc4ccccc4o3)sc2c1	-18%	5%
Cc1ccc(C)c(C(=O)c2c(N)c(-c3nc(-c4ccc5c(c4)OCO5)cs3)c3ccccn23)c1	5µM*	-2%
O=C(Cn1c(=O)n(-c2ccccc2Cl)c(=O)c2sc3ccccc3c21)NC1CCCCC1	15%	-1%
Cc1cccc2cc(C#N)c(SCC(=O)N3CC(=O)Nc4ccccc43)nc12	25µM*	-3%
CCOc1ccccc1NC(=O)N(C)CCc1c(C)nn(CC)c1C	-1%	1%
COc1ccc(-c2noc(CNC(=O)c3ccc(OC)cc3OC)n2)cc1	5%	-10%
Cc1nc2nc(CNC(=O)OC(C)(C)C)nn2c(C)c1CCC(=O)NCc1ccc(F)cc1	7%	-1%
COc1ccc(S(=O)(=O)N=C2C=C(C)C(=O)C(C)=C2)cc1	13µM*	-3%
O=C(CSc1nc2ccc(NC(=O)CSc3nnnn3-c3ccccc3)cc2s1)Nc1ccccc1	5µM*	-3%
